Experimental data as given in PubChem BioAssay (NCATS).
Results filed as inconclusive are left out. The source made the active and inactive calls. Unless noted, the call rests on the fitted dose curve; in most records, active means well fitted curve in the direction sought with a large enough effect; inconclusive means small, poorly fitted or top-dose-only effect, or another doubt; inactive means no such curve, though single readings can be large; an effect the other way counts as inactive or inconclusive.

Tests used:
[1] = biological target: Pyruvate kinase PKM (Homo sapiens) (UniProt P14618); test: qHTS Assay for Activators of Human Muscle Pyruvate Kinase (AID 954; active means well fitted curve in the direction sought with a large enough effect, not every such curve was filed as active)
In short: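 Purified human PKM2 (0.1 nM) with 0.5 mM PEP (Km) and 0.1 mM ADP in 50 mM imidazole pH 7.2, KCl, MgCl2, 1 h at room temperature; ATP formed read by coupled luciferase luminescence. Normalized to no-enzyme/110 uM thiadiazolimine inhibition; 0.3 nM enzyme column for activation.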

[2] = MultiTox-Fluor Cytotoxicity Assay - LYMP1-001 - Live Cells (AID 947)
[3] = Cell Viability - LYMP1-002 - Assay at 16 hr (AID 948)
In short: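 Acute cytotoxicity is scored as a concentration-dependent fall in intracellular ATP in a human lymphoblastoid line (LYMP1-002) after 16 hr compound exposure at 37 C, measured by luciferase luminescence.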

[4] = MultiTox-Fluor Cytotoxicity Assay - LYMP1-002 - Live Cells (AID 955)
In short: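 Human lymphoblastoid LYMP1-002 cells, 2500/well, treated 16 h at 37 C in complete medium. Live-cell protease activity via GF-AFC fluorescence (Ex/Em 405/510) after 60 min reagent incubation; AC50 from Hill fits.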

[5] = MultiTox-Fluor Cytotoxicity Assay - LYMP1-002 - Dead Cells (AID 960); further: nearly all actives have a fitted effect of over 60% in size
In short: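 Human lymphoblastoid LYMP1-002 cells, 2500/well, treated 16 h at 37 C; dead-cell protease cleavage of bis-AAF-R110 read by fluorescence (485/520); normalized to DMSO and 15 uM tetraoctylammonium bromide; AC50 from Hill fit.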

[6] = MultiTox-Fluor Cytotoxicity Assay - LYMP1-003 - Dead Cells (AID 961); further: nearly all actives have a fitted effect of over 70% in size
In short: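 LYMP1-003 human lymphoblastoid cells (2500/well) exposed to compound 16 h at 37 C in complete medium; dead-cell protease read with bis-AAF-R110 fluorescence (Ex/Em 485/520) after 60 min at room temperature. Normalized to DMSO and 15 uM tetraoctylammonium bromide; AC50 from Hill fit.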

[7] = MultiTox-Fluor Cytotoxicity Assay - LYMP1-003 - Live Cells (AID 962);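 further: cytotoxic hits lower the live-cell protease signal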
In short: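 LYMP1-003 lymphoblastoid cells, 2500/well in complete medium, treated 16 h at 37 C; live-cell protease cleavage of GF-AFC read by fluorescence (Ex/Em 405/510) after 60 min reagent; AC50 from Hill fits of concentration-response.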

[8] = Cell Viability - LYMP1-003 - Assay at 24 hr (AID 963)
In short: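 Human lymphoblastoid LYMP1-003 cells, 2500/well, treated 24 h at 37 C in complete medium. Viability read as intracellular ATP by CellTiter-Glo luminescence after 30 min at room temperature; AC50 from Hill-equation fits of qHTS concentration-response.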

[9] = Cell Viability - LYMP1-003 - Assay at 40 hr (AID 964); further: series mostly up to about 92 µM; nearly all actives have a fitted effect of over 60% in size
In short: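 LYMP1-003 human lymphoblastoid cells, 2500/well, preincubated 5 h at 37 C, then treated with compound for 40 h at 37 C. Intracellular ATP read by CellTiter-Glo luminescence after 30 min at room temperature; AC50 from Hill-equation fits.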

[10] = Cell Viability - LYMP2-003 (AID 965);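 further: cells exposed to compounds for 24 h before reading; nearly all actives have a fitted effect of over 50% in size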
In short: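 Acute cytotoxicity is scored as a concentration-dependent drop in intracellular ATP, measured by luciferase luminescence in human lymphoblastoid cells treated for 24 hours at 37 C. AC50 values derive from Hill-equation modelling.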

[11] = Cell Viability - LYMP2-005 (AID 967); further: series mostly up to about 92 µM
In short: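 qHTS viability screen in LYMP2-005 cells: 24 h at 37 C with compound, ATP luminescence via CellTiter-Glo, AC50 from Hill curves.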

[12] = Cell Viability - LYMP2-009 (AID 968); further: series mostly up to about 92 µM; nearly all actives have a fitted effect of over 55% in size
[13] = Cell Viability - LYMP2-011 (AID 969); further: nearly all actives have a fitted effect of over 60% in size
In short: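 2500 cells/well in complete medium, compound-treated 24 h at 37 C. Viability read as intracellular ATP by CellTiter-Glo luminescence after 30 min at room temperature. AC50 from Hill fits of qHTS concentration-response data.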

[14] = Cell Viability - LYMP2-013 (AID 970); further: series mostly up to about 92 µM; nearly all actives have a fitted effect of over 55% in size
In short: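 Human lymphoblastoid LYMP2-013 cells, 2500/well, treated 24 h at 37 C in complete medium; viability as intracellular ATP by CellTiter-Glo luminescence after 30 min. AC50 from Hill fits of qHTS concentration-response.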

[15] = Cell Viability - LYMP2-015 (AID 971); further: nearly all actives have a fitted effect of over 55% in size
In short: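 LYMP2-015 human lymphoblastoid cells (2500/well) in complete medium, compound-treated 24 h at 37 C; viability read as cellular ATP by CellTiter-Glo luminescence after 30 min at room temperature. AC50 from Hill-equation fits of qHTS concentration-response data.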

[16] = Cell Viability - LYMP2-017 (AID 972); further: series mostly up to about 92 µM; nearly all actives have a fitted effect of over 55% in size
In short: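 LYMP2-017 human lymphoblastoid cells (2500/well) settled 5 hr at 37 C, then exposed to compound 24 hr at 37 C in complete medium. Viability taken as intracellular ATP by CellTiter-Glo luminescence after 30 min at RT; AC50 from Hill fits.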

[17] = Cell Viability - LYMP2-019 (AID 973); further: nearly all actives have a fitted effect of over 55% in size
In short: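 Human lymphoblastoid LYMP2-019 cells (2500/well) preincubated 5 h at 37 C, then treated 24 h at 37 C in complete medium. Viability by CellTiter-Glo ATP luminescence after 30 min at room temperature; AC50 from Hill fits.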

[18] = Cell Viability - LYMP2-021 (AID 974)
In short: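 Human lymphoblastoid LYMP2-021 cells, 2500/well in complete medium, treated 24 hours at 37 C. Intracellular ATP by CellTiter-Glo luminescence (30 min, RT); AC50 from Hill fits of concentration-response.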

Measured: Potency

Chain of Pyruvate kinase PKM (Homo sapiens) (P14618 whole entry, looked up): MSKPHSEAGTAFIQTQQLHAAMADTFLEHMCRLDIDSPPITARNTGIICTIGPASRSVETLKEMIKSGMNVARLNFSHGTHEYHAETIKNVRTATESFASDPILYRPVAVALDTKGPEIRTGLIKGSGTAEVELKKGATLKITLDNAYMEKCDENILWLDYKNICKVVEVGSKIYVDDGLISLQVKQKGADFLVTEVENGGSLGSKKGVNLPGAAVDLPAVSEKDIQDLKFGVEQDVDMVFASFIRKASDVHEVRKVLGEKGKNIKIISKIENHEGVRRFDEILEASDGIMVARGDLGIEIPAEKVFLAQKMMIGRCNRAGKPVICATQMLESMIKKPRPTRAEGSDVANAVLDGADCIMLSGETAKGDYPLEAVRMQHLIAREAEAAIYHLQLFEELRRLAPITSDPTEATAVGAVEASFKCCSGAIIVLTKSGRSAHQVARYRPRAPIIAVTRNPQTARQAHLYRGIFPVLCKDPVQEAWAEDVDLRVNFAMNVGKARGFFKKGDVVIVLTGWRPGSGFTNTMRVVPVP

Cc1[nH]c(=O)c(C#N)cc1-c1ccc2nccn2c1
inactive: [1]

N[C@@H]1CONC1=O
inactive: [1]

NC(=O)c1cnccn1
inactive: [2] | [3] | [1] | [4] | [5] | [6] | [7] | [8] | [9] | [10] | [11] | [12] | [13] | [14] | [15] | [16] | [17] | [18]

CNC[C@H](O)c1cccc(O)c1
inactive: [1]

O=C1CCc2cc(OCCCCc3nnnn3C3CCCCC3)ccc2N1
inactive: [1]

Cc1ccc(N(CC2=NCCN2)c2cccc(O)c2)cc1
inactive: [1]

Cc1cn[nH]c1
inactive: [1]
